The text below walks through data of the supplement of paper PMC9492666.

Where a name gives a salt, the structure may show the parent alone.
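Note: viability read out with the CCK-8 kit in 96-well plates, screening a set of 303 compounds acting on lipid metabolism targets.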

The subject of the first assay is HCC1937. In words: relative cell viability, compound alone, vs DMSO (fraction of DMSO control); higher = less growth inhibition. Particulars: 72 h.
As to `C=CCc1ccc(O)c(-c2cc(CC=C)ccc2O)c1` [Magnolol], the relative cell viability came out at 1.
Still for that read-out and setting: to `CC[C@H](C)C(=O)O[C@H]1C[C@@H](C)C=C2C=C[C@H](C)[C@H](CC[C@@H]3C[C@@H](O)CC(=O)O3)[C@H]21` [Lovastatin] belongs 1.13.
On the same count and under the same terms, for `CN(C(=O)n1cnc(-c2ccc[n+]([O-])c2)c1)C1CCCCC1` the value was 0.65; for `COc1ccc(-c2cc(=O)c3c(O)c(OC)c(O)cc3o2)cc1OC` [Eupatilin], 0.622; for `COc1ccc([C@@H]2OC[C@H]3[C@@H]2CO[C@@H]3c2ccc(O[C@@H]3O[C@H](CO)[C@@H](O)[C@H](O)[C@H]3O)c(OC)c2)cc1OC` [Forsythin], 1.22.
Turning to `C=C(C)[C@@H]1CCC2=CC(=O)C[C@@H](C)[C@]2(C)C1` [Nootkatone], the relative cell viability worked out at 0.882.
Regarding `O=C(OC(C(F)(F)F)C(F)(F)F)N1CCN(Cc2ccc(C(F)(F)F)cc2N2CCCC2)CC1`, the relative cell viability was found to be 0.999.

The test system of another assay is MDA-MB-231. The assay is described as above. Particulars: 72 h.
As to `CN(CCOc1ccc(CC2SC(=O)NC2=O)cc1)c1ccccn1` (stereo not drawn) [Rosiglitazone], the relative cell viability is 0.969.
Consider `Oc1ccc2c(c1)OCO2` [Sesamol], for which the relative cell viability came to 0.831.
Still for that read-out and setting: for `CC(=O)N1CCN(c2ccc(OCC3COC(Cn4ccnc4)(c4ccc(Cl)cc4Cl)O3)cc2)CC1` (stereo not drawn) [Ketoconazole] the value was 0.897.
Same read-out and setting: to `CCCCCC=CC(=O)CCc1ccc(O)c(OC)c1` [6-Shogaol] belongs 0.978.
The same measure, in the same setting: to `CC(=O)Oc1cc(C(F)(F)F)ccc1C(=O)O` [Triflusal] belongs 0.982.
In the case of `CC(C)c1onc(-c2c(Cl)cccc2Cl)c1COc1ccc(/C=C/c2cccc(C(=O)O)c2)c(Cl)c1`, the relative cell viability was 0.968.
Compound `C[C@@H]1OCC2(CCN(c3cnc(Sc4ccnc(N)c4Cl)c(N)n3)CC2)[C@@H]1N` showed a relative cell viability of 0.996.
The same measure, in the same setting: for `COc1ccc(-c2c[nH]c3nccc(-c4ccsc4)c23)c(OC)c1` the value was 0.935; for `c1cc(-c2cnn3cc(-c4ccc(OCCN5CCCCC5)cc4)cnc23)ccn1` [Dorsomorphin dihydrochloride], 0.301; for `O=C(O)c1c[nH]c2cc(Cl)c(-c3ccc(C4(O)CCC4)cc3)cc12`, 0.914.
In the case of `CC1(C)C[C@H]2C3=CC[C@@H]4[C@@]5(C)CC[C@H](O)[C@@](C)(CO)[C@@H]5CC[C@@]4(C)[C@]3(C)C[C@H](O)[C@@]2(CO)[C@@H](O)[C@@H]1O` [Gymnemagenin], the relative cell viability came out at 1.04.
On the same count and under the same terms, to `CC(C)Cc1ccc([C@H](C)C(=O)O)cc1` [Dexibuprofen] belongs 0.905; to `O=C(O)c1cc(F)c2nc(N3[C@@H]4CC[C@H]3C[C@@H](OCc3c(-c5ccccc5OC(F)(F)F)noc3C3CC3)C4)sc2c1` [Tropifexor], 0.971; to `CC1(C)CC[C@]2(C(=O)O[C@@H]3O[C@H](CO)[C@@H](O)[C@H](O)[C@H]3O)CC[C@]3(C)C(=CC[C@@H]4[C@@]5(C)CC[C@H](O[C@@H]6O[C@H](C(=O)O)[C@@H](O)[C@H](O)[C@H]6O[C@@H]6O[C@H](CO)[C@@H](O)[C@H](O)[C@H]6O)C(C)(C)[C@@H]5CC[C@]43C)[C@@H]2C1` [Ginsenoside Ro], 0.9.
On the same count and under the same terms, for `O=C(CC(C(=O)O)c1c[nH]c2ccccc12)c1ccc(F)cc1F` (stereo not drawn) [Mitochonic acid 5] the value was 1.19; for `O=C(Nc1cccnn1)N1CCC(=Cc2cccc(Oc3ccc(C(F)(F)F)cn3)c2)CC1`, 0.987; for `O=C1/C(=C/c2cccs2)CC/C1=C\c1cccs1`, 0.84.
As for `O=c1c(-c2ccc(O)cc2)coc2cc(O)ccc12` [Daidzein], the relative cell viability is 0.863.
The same measure, in the same setting: for `CCc1c(-c2ccccc2)c(-c2ccccc2)nn1-c1ccccc1-c1cccc(OCC(=O)O)c1` the value was 0.994.
On the same count and under the same terms, to `CS(=O)(=O)c1ccc(-c2nnc(/C=C/c3nnc(-c4ccc(C#N)cc4)o3)n2-c2ccccc2Cl)nc1` belongs 0.851.
On the same count and under the same terms, to `O=C(O)CCCc1cc2cc(Cl)ccc2n1S(=O)(=O)c1ccc2ncsc2c1` [Lanifibranor] belongs 1.07; to `CCCCCCCCCCC[C@@H](C[C@@H]1OC(=O)[C@H]1CCCCCC)OC(=O)[C@H](CC(C)C)NC=O` [Orlistat], 0.809.
`CCCCCCS(=O)(=O)NC(=O)c1ccc(CSCc2ccc(-c3ccccc3)cc2)cc1` came in with a relative cell viability of 0.91.
For `Cc1ccc(Oc2nc3cc(-c4ccc(-c5ccccc5)cc4)c(Cl)cc3[nH]2)cc1C(=O)O`, the relative cell viability worked out at 0.92.
Still for that read-out and setting: to `O=C(Nc1ccccc1)N1CCN(c2nc(-c3ccccc3)ns2)CC1` belongs 0.821.
Regarding `CC1(C)CC[C@]2(C(=O)O[C@@H]3O[C@H](CO)[C@@H](O)[C@H](O)[C@H]3O)CC[C@]3(C)C(=CC[C@@H]4[C@@]5(C)CC[C@H](O[C@@H]6O[C@H](C(=O)O)[C@@H](O)[C@H](O)[C@H]6O)C(C)(C)[C@@H]5CC[C@]43C)[C@@H]2C1` [Chikusetsusaponin IVa], the relative cell viability is 0.966.
